Compounds with a hit are over-represented: about 1.9% of the library has one in this group of screens.
PREPL inh – inhibits the human prolyl oligopeptidase-like enzyme. inhibition, % at 5.96 µM. Q4J6C6. recombinant PREPL, fluorescence polarization activity-based probe. 0.68% of 320,000 active; in the data active = inhibition above about 43%
Target sequence (Q4J6C6 whole entry, looked up): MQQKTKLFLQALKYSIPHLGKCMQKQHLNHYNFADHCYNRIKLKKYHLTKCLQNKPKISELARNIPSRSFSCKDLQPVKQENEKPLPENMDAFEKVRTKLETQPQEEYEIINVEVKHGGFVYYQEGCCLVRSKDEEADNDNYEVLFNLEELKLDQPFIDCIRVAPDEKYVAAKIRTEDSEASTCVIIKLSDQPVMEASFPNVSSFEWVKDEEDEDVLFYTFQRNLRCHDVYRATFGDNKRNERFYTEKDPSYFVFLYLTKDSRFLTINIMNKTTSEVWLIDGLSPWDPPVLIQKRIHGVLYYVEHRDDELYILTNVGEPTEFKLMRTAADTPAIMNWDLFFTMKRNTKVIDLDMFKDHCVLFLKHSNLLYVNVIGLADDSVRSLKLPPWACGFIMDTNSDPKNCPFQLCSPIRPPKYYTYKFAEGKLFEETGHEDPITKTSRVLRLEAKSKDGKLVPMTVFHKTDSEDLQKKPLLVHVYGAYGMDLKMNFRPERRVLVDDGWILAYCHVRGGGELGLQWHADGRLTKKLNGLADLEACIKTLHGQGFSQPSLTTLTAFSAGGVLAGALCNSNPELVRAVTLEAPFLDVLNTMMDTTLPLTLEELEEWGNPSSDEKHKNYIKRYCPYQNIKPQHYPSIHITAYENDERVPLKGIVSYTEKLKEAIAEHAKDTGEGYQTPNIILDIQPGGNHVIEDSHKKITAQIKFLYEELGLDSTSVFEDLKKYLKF
GSTO1 counter – GSTO1 inhibition, counter-screen for RBBP9 inhibitors. recombinant GSTO1, activity-based probe fluorescence polarization. inhibition, % at 5.96 µM. 1.1% of 300,000 active;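 active = inhibition above the campaign mean inhibition plus 3 SD, cut at about 35% in these data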
LYPLA2 inh – counter-screen for PME1 inhibitors: inhibitors of human LYPLA2. recombinant LYPLA2, FP-Rh probe fluorescence polarization. 0.38% of 320,000 active. AID 2177. inhibition, % at 5.9 µM;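 active = inhibition above the screen-wide mean plus 3 SD, limit set per campaign, cut at about 26% in these data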
PME-1 primary – blocks human protein phosphatase methylesterase 1 | Q9Y570 | recombinant PME-1, FP-Rh probe fluorescence polarization | inhibition, % at 5.9 µM | 0.53% of 320,000 active;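 active = inhibition above the campaign mean of all compounds plus 3 SD, cut at about 26% in these data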;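 also: competitive labeling of PME-1 active site by serine hydrolase directed probe; inhibitors block probe labeling so polarization falls and inhibition rises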
LYPLA1 counter – LYPLA1 (human) inhibition in PME1 counter-screen; recombinant LYPLA1, FP-Rh probe fluorescence polarization; 0.16% of 320,000 active; O75608; inhibition, % at 5.9 µM;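 active = inhibition above the mean of all tested compounds plus 3 SD, set per campaign, cut at about 14% in these data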;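 also: inhibitors block serine hydrolase probe labeling of LYPLA1 so polarization falls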
Fam108B counter – Fam108B inhibition, counter-screen for RBBP9 inhibitors | recombinant Fam108B, FP-Rh probe fluorescence polarization | inhibition, % at 9.51 µM | 0.33% of 300,000 active;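 active = inhibition above the screen mean inhibition plus 3 SD, computed separately per campaign, cut at about 18% in these data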;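 also: inhibitors lower polarization as less probe binds the enzyme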
Large screens that a line does not name were inactive.

COc1ccc(OC)c(N2C(=O)[C@@H]3C(c4ccccc4Cl)=NO[C@@H]3C2=O)c1	GSTO1 counter 36.9
Cc1ccc(CC(=O)N2CCN(c3ccc([N+](=O)[O-])cc3)CC2)cc1	none
CCN(CC)S(=O)(=O)c1ccc(NS(=O)(=O)CC23CCC(CC2=O)C3(C)C)cc1 (stereo not given)	none
COC(=O)c1cc(O)cc(OC)c1Oc1cc(C)cc(O)c1C(=O)O	GSTO1 counter 36
Cc1nnc(NC(=O)CSc2ccc(-c3ccco3)nn2)s1	GSTO1 counter 54.2
COc1cc(C2Nc3cccc4cccc(c34)N2)ccc1OC(C)=O	GSTO1 counter 53, Fam108B counter 22
Cc1ccc(-c2nc3cccnc3s2)cc1NS(C)(=O)=O	none
N#Cc1c(N)sc(=S)c2c1CCN(Cc1ccccc1)C2	PREPL inh 73.6, GSTO1 counter 50.5, LYPLA2 inh 26.6, PME-1 primary 31.5, LYPLA1 counter 17.7, Fam108B counter 26.9
O=C(O)c1cc2ccc3cccc4ccc(c1)c2c34	none
Cc1ccc(Nc2nnc(SCC(=O)c3ccc(O)cc3O)s2)cc1	PME-1 primary 37
Cc1ccc(C)c(S(=O)(=O)N2CCN(C(=O)c3cc(S(=O)(=O)NCc4ccccc4)ccc3C)CC2)c1	none
COc1ccc(Nc2nc(NN)nc(C)c2[N+](=O)[O-])cc1	PME-1 primary 28.6
CCCCC(=O)N/N=C/c1ccc(-c2ccc([N+](=O)[O-])cc2)o1	none
COC(=O)c1cc(O)c(O)c(O)c1	GSTO1 counter 47.3
Cn1c2ccccc2c2cc(/C=N/NC(=O)c3ccc(O)cc3O)ccc21	PME-1 primary 47
Cc1[nH][nH]c(=O)c1C(c1ccc(N(C)C)c(Br)c1)c1c(C)[nH][nH]c1=O	none
O=C(Nc1ccc(Cl)cc1)C1CCC(=O)N1Cc1ccccc1Cl (stereo not given)	none
CCOc1ccccc1N1CCN(C(=O)c2cc3cc(OC)ccc3[nH]2)CC1	none
Cc1ccc(C)c(NC(=O)c2ccc(S(=O)(=O)N(C)CC3CCCO3)cc2)c1 (stereo not given)	none
CCOC(=O)N1CCc2[nH]c3ccc(C)cc3c2C1	none
Cc1cccc(C)c1N1C(=O)[C@@H]2C(c3ccccc3Cl)=NO[C@@H]2C1=O	none
C[C@H](OC(=O)N1CCN(C(c2ccccc2)c2ccccc2)CC1)[C@@H]1O[C@@]2(C)CCC[C@H]1O2	none
CCc1ccc(N2C(=O)Cc3c2nc(N)c(C#N)c3N)cc1	PREPL inh 43.6
O=C(O)C1CN(C(=O)c2ccccc2)c2cc(Cl)ccc2O1 (stereo not given)	none
COc1cc(N/N=C(\C)c2ccc(O)c(C)c2)nc(-c2ccccc2)n1	PME-1 primary 30
N#Cc1nc(COc2ccccc2)oc1NCCN1CCOCC1	none
O=C(O)/C=C/c1cn(-c2ccccc2)nc1-c1ccc(-c2ccc([N+](=O)[O-])cc2)o1	PME-1 primary 27
COc1ccc(/C=N/Nc2snc(SC)c2C#N)cc1OC	PME-1 primary 39.7
N#CC(C#N)=C(N)/C(C#N)=C/c1cc(O)c(O)c(O)c1	GSTO1 counter 64
CCc1nnc(N/N=C/c2c(C)[nH]c3ccccc23)n1N	GSTO1 counter 52.3
Cc1cccc(CNc2ccc(S(=O)(=O)N3CCCCC3)cc2)c1	none (no result: GSTO1 counter, Fam108B counter)
Cc1ccsc1/C=N/NC(=O)c1nnn(-c2nonc2N)c1CSc1ccccc1	none
COCCn1c(C)cc(C(=O)COc2ccc(C)nc2[N+](=O)[O-])c1C	none
O=C(O)c1cccc(S(=O)(=O)N2CCCC(c3nc4c(nnn4Cc4ccc(F)cc4)c(=O)[nH]3)C2)c1 (stereo not given)	none
Cc1cc(C)nc(/N=C(\N)Nc2ccc(OCc3ccccc3)cc2)n1	LYPLA2 inh 30
C[C@H](CO)N1C[C@H](C)[C@@H](CN(C)Cc2ccc(Cl)c(Cl)c2)Oc2c(NS(=O)(=O)c3ccc(F)cc3)cccc2C1=O	none (no result: GSTO1 counter, LYPLA2 inh, PME-1 primary, LYPLA1 counter, Fam108B counter)
CC(=O)OC(C(=O)N1CCOCC1)c1c(F)cccc1F (stereo not given)	none
CC1=NN(c2ccccc2C(=O)O)C(=O)C1N=Nc1ccccc1 (stereo not given)	GSTO1 counter 36
O=C(OCn1ncc(Br)c(Br)c1=O)c1ccccc1Cl	GSTO1 counter 37
S=c1[nH]c(-c2ccccc2)cn1/N=C/c1cccc2ccccc12	PME-1 primary 28
O=C(CC1CC2CCC1C2)N1CCN(S(=O)(=O)c2ccccc2C(F)(F)F)CC1 (stereo not given)	none (no result: GSTO1 counter, Fam108B counter)
Cn1cccc1-c1cc(C(=O)N/N=C/c2ccccc2Cl)[nH]n1	none
COc1ccc(C=NNc2ccc([N+](=O)[O-])cc2S(=O)(=O)Nc2ccccc2C(=O)O)cc1OC	none (no result: GSTO1 counter, LYPLA2 inh, PME-1 primary, LYPLA1 counter, Fam108B counter)
CCCCn1c(N)c(N(Cc2ccccc2OC)C(=O)C(C)Oc2ccc(Cl)cc2)c(=O)[nH]c1=O (stereo not given)	none
O=C(COc1ncnc2cc(Cl)ccc12)c1ccccc1	none
Cc1ccsc1C=C1C(=O)c2ccccc2C1=O	GSTO1 counter 37
CCc1nnc(NC(=O)CSc2nc3cccnc3n2Cc2ccccc2)s1	GSTO1 counter 36
CCN(C(=O)COC(=O)Cc1c[nH]c2ccccc12)C1CCS(=O)(=O)C1 (stereo not given)	none
Cc1ccc2[nH]c3c(N4CCc5ccccc5C4)ncnc3c2c1	PREPL inh 46, PME-1 primary 30
CC1=NN(c2ccc(Cl)c(C(=O)O)c2)C(=O)C1	GSTO1 counter 72
COc1ccc(C2/C=C\CN(C(=O)Nc3ccccc3)CC(=O)N2Cc2ccc(F)cc2)cc1 (stereo not given)	GSTO1 counter 36.4
S=C(c1cn(Cc2ccc(Br)cc2)c2ccccc12)N1CCOCC1	PREPL inh 49.7
CC(=O)N1CCCC(N2CCN(c3cccc(C(F)(F)F)c3)CC2)C1 (stereo not given)	none
CC(C(=O)Nc1ccc(C#N)cc1)N(C)CC(=O)N(C)c1c(N)n(Cc2ccccc2)c(=O)[nH]c1=O (stereo not given)	none (no result: GSTO1 counter, LYPLA2 inh, PME-1 primary, LYPLA1 counter, Fam108B counter)
O=C(CCCN1C(=O)C(c2ccccc2)Oc2cccnc21)NCc1ccccc1F (stereo not given)	none
CCCOc1ccccc1/C=C1\SC(N2CCCCC2)=NC1=O	none
CC(C)N(C(=O)COC(=O)c1ccc(O)cc1)C(C)C	none
CC(C)(C=O)C1=CC(=O)c2ccccc2C1=O	GSTO1 counter 49
COC(=O)C1CN(C(=O)COc2ccc(C)cc2)c2ccccc2O1 (stereo not given)	none
O=C1CCCC2=C1C(c1ccc(O)c(O)c1)Nc1ccc3ncccc3c12 (stereo not given)	GSTO1 counter 78
CCN(CC)CCNC(=O)c1[nH]c2ccc(OCc3ccccc3)cc2c1C	none
COc1ccc(CCNC(=O)c2cc3c(C)nccc3[nH]c2=O)cc1OC	none

High-throughput results deposited in PubChem BioAssay by The Scripps Research Institute Molecular Screening Center.
